Here are results for 36 compounds from PubChem BioAssay AID1569 (National Center for Advancing Translational Sciences (NCATS), 2009).

Results filed as inconclusive are left out. Active and inactive are the calls of the source. The call rests on the fitted dose curve; in most records, active means well fitted inhibition curve with a large enough effect; inconclusive means small, poorly fitted or top-dose-only effect, or effect the other way, or another doubt; inactive means no such curve, though single readings can be large or run the other way.
Potency means the concentration at half of the fitted maximal effect.

The nature of the assay: Confirmation Concentration-Response Assay for lipid storage modulators. Further: nearly all actives have a fitted effect of over 80% in size. Conditions: Drosophila S3 cells, lipid droplet BODIPY/CellTracker ratio, 18-24 h; series mostly up to 46.1 µM. Summed up: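 Cells at 5,000/well received compound as a titration plus oleic acid (added as 400 uM solution) and were incubated 18–24 h at 24 °C. BODIPY 493/503 lipid signal and CellTracker Red cell count were read by 488-nm laser-scanning cytometry. Activity was normalised to 20 uM Triacsin C.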
`COC(=O)c1ccccc1NC(=O)c1ccc(F)cc1F`: the Potency was 1410 nM [activator] (active).

On to `Cc1nn(C)c(C)c1CN(Cc1nc(CCC(C)C)no1)C(C)C`, for which the Potency was 12500 nM (active).

On to `Cc1cccc(-n2ncc3c2CCCC3NC(=O)Cc2c(C)noc2C)c1C` (stereo unspecified), for which the Potency is 14100 nM (active).

`CCOc1ccc(CCNC(=O)COC(=O)c2ccc(S(C)(=O)=O)cc2)cc1OCC`: the Potency result was “inactive”.

Regarding `CCN(CC(=O)Nc1c(F)cccc1F)C(=O)CCCc1c[nH]c2ccccc12`, the Potency is 628 nM (active).

Turning to `Cc1cc(N2CCCC2=O)cc(C)c1S(=O)(=O)NCCOc1ccc(C(C)(C)C)cc1`, the Potency was 3970 nM (active).

For `CCOc1ccc(CCNC(=O)COC(=O)/C=C/c2ccc(C)o2)cc1OCC`, the Potency was 499 nM (active).

In the case of `CCOc1ccc(CCNC(=O)CN2C(=O)NC3(CCCCC3C)C2=O)cc1OCC` (stereo unspecified), the Potency entry is “inactive”.

In the case of `COc1ccc(CC(=O)NCCc2ccc(OC)c(OC)c2)cc1`, the Potency result was “inactive”.

Take `COCc1ccc(C(=O)NC2CCCc3c2cnn3-c2cc(C)cc(C)c2)s1` (stereo unspecified): the Potency was 24.4 nM (active).

Regarding `CC1=C(C(=O)NC2CCCc3c2cnn3-c2cccc(C)c2C)OCCO1` (stereo unspecified), the Potency is 13.7 nM (active).

Regarding `Cc1ccccc1NC(=O)NC1(C(=O)N2CCC(O)CC2)CCCCC1`, the Potency result is “inactive”.

For the compound `COCCN(C(=O)c1ccccc1F)c1nnc(-c2ccc(OC)cc2)s1`, the Potency was 25000 nM (active).

Regarding `CC1CCCCN1c1ccc(N)cc1C(N)=O` (stereo unspecified), the Potency result was “inactive”.

In the case of `CSCC(=O)NC1CCCc2c1cnn2-c1cc(F)cc(F)c1` (stereo unspecified), the Potency is 2500 nM (active).

As for `OC1(c2cccc(C(F)(F)F)c2)CCN(c2ncnc3c2[nH]c2ccc(F)cc23)CC1`, the Potency is 7910 nM (active).

Consider `COc1ccccc1Nc1nnc(SCC(=O)Nc2nc(-c3ccc(F)cc3)cs2)s1`, for which the Potency is 705 nM (active).

Consider `Cc1cccc(OCc2nnc(SCC(=O)N3c4ccccc4CC3C)n2C)c1C` (stereo unspecified), for which the Potency was 6280 nM (active).

Consider `CCOc1ccc(CCNC(=O)COC(=O)CCc2cc(OC)c(OC)c(OC)c2)cc1OCC`, for which the Potency result is “inactive”.

Take `c1ccc(CNc2ncnc3ccccc23)cc1`: the Potency is 12500 nM (active).

In the case of `CCOc1ccc(CCNC(=O)COC(=O)C2CCN(c3ccc(C(F)(F)F)cn3)CC2)cc1OCC`, the Potency entry was “inactive”.

As to `COc1ccc(CCNC(=O)Cn2nnc(-c3ccc(N4CCOCC4)cc3)n2)cc1OC`, the Potency is 44.5 nM (active).

Take `CCOc1ccc(OCC)c(NC(=O)C2CCN(S(=O)(=O)c3c(C)noc3C)CC2)c1`: the Potency is 996 nM (active).

`CC(C)(C)c1ccc(/C=C2\SC(=O)N(CCNC(=O)c3cccc(S(=O)(=O)N4CCOCC4)c3)C2=O)cc1`: the Potency was 8880 nM (active).

In the case of `Cc1cc(C)cc(-n2ncc3c2CCCC3NC(=O)c2csnn2)c1` (stereo unspecified), the Potency is 11.2 nM (active).

In the case of `COc1ccccc1C(=O)O[C@H]1[C@H](Cc2ccccc2)NS(=O)(=O)[C@H]2C[C@@H]3C=C[C@]12O3`, the Potency was 8880 nM (active).

As for `Cc1sc2ncnc(NCC3COc4ccccc4O3)c2c1C` (stereo unspecified), the Potency is 1990 nM (active).

`COc1ccc(CCNC(=O)CCC(=O)c2cccs2)cc1OC`: the Potency entry is “inactive”.

In the case of `CCc1ccc(NC(=O)COc2ccc(/C=C(/C#N)c3nc4ccccc4[nH]3)cc2OC)cc1`, the Potency was 7050 nM (active).

Consider `Cc1ccc(C)c(OCc2cc(C(=O)N3CC[C@@H]4CCCC[C@H]4C3)no2)c1`, for which the Potency was 14100 nM (active).

Take `O=C(NCc1cccnc1)Nc1cc(Cl)cc(Cl)c1`: the Potency entry is “inactive”.

Take `COCCCN1C(=O)c2ccc(C(=O)OCC(=O)NCc3ccccc3OC)cc2C1=O`: the Potency result was “inactive”.

On to `CCCCCCCCn1c(=O)c(C(=O)OC)c(N)c2ccccc21`, for which the Potency was 7910 nM (active).

For the compound `COc1ccc(OC)c(NC(=O)CSc2ncnc3c2cnn3-c2ccccc2Cl)c1`, the Potency was 1770 nM (active).

For the compound `COc1ccc(/C=C(/NC(=O)c2cccs2)C(=O)Nc2ccc(C)cc2)cc1OC`, the Potency is 250 nM (active).

On to `COc1ccc(NC(=O)NC2(C(=O)N3CCOCC3)CCCCC2)cc1`, for which the Potency entry was “inactive”.
